Screen size: about 290,000 compounds; about 3,300 (1.1%) were called active. This is one part of a sample in which actives are shown more often than they occur. Values without a mark were called inactive. Rule as the data show it: active = binding response below about 67% or above about 130%; inconclusive = no clear call, values can overlap the other calls; inactive = in between.

This experiment has as its target Mitogen-activated protein kinase kinase kinase 2 (Homo sapiens) (UniProt Q9Y2U5). Nature of the experiment: wildtype MEKK2 PB1-MEK5 interaction, increase or decrease – biochemical, multiplex bead flow cytometry, Alexa488-MEK5, primary screen (AID 1531). The following applies: Alexa488-MEK5 binding to MEKK2 WT, at 10 µM, actives lie on both sides. A general note: A flow cytometer gives signals particle by particle.
For the molecule `Cc1c(C(=O)N2CCN(c3ccc(F)cc3)CC2)oc2c1C(=O)CCC2`, the binding response (% of control) was 104%.

As for `COc1ccc(NC(=O)CSc2nc3ccccc3c(=O)n2C)cc1`, the binding response (% of control) was 105%. As for `O=C(CNC(=O)c1ccc(Br)o1)Nc1ccccc1`, the figure is 99%; as for `O=C(NCC1CCN(Cc2ccccc2Cl)CC1)Nc1cccc(Cl)c1`, 110%.

For the molecule `O=C(O)CSc1nnc(-c2ccc3c(c2)OCO3)n1-c1ccccc1`, the binding response (% of control) is 102%. The result for `Cc1c(C)c2c(OCC(=O)NCCCO)cc3c(c2oc1=O)CCC(C)(C)O3` reads 99%; that for `FC(F)(F)c1cccc(N/N=C/c2ccccc2)c1`, 143% (active); that for `Cn1ccnc1-c1nnn(-c2ccc(F)cc2)n1`, 97%. Regarding `CC(C)(C)Oc1ccccc1Nc1nc(NCCO)nc(N2CCCC2)n1`, the binding response (% of control) is 103%. `CCCc1nnc(SCC(=O)N2C(C)CCCC2C)n1CC` (stereo unspecified): the binding response (% of control) is 812% (active).

Consider `COc1ccc(OCC(=O)NNC(=O)c2cccc(C)c2)cc1`, for which the binding response (% of control) is 93%. Turning to `CC(=O)Nc1ccc(NC(=O)COc2ccc(-c3ccccc3)cc2)cc1`, the binding response (% of control) was 97%.

As to `CSc1nnc(NC(=O)c2nc(S(=O)(=O)Cc3ccc(C)cc3)ncc2Cl)s1`, the binding response (% of control) was 101%. Regarding `O=C(C1CCC(=O)N(C2CC2)C1)N1CCN(c2ccc(Cl)cc2)CC1` (stereo unspecified), the binding response (% of control) is 104%. As for `O=C(O)C(c1ccccc1)N1C(=O)/C(=C\c2ccc(-c3cccc(Cl)c3)o2)SC1=S` (stereo unspecified), the figure is 85%; as for `COc1cc(NC(=O)c2cccnc2SC)cc(OC)c1`, 101%.

Regarding `O=C(c1noc2c1CCCC2)N1CCc2ccccc2C1`, the binding response (% of control) was 97%. For `COc1ccc(CC(=O)N/N=C(\C)c2ccccn2)cc1`, the binding response (% of control) was 99%. Take `CC1CC(C)CN(S(=O)(=O)c2cccc3nonc23)C1` (stereo unspecified): the binding response (% of control) is 109%. For `COc1ccc(CNc2nc3c(c(=O)[nH]c(=O)n3C)n2Cc2ccccc2)cc1`, the binding response (% of control) was 109%. As for `O=C(c1cccc([N+](=O)[O-])c1)N1CCN(C(=O)c2ccco2)CC1`, the binding response (% of control) is 99%. Take `CCOc1ccc(C(=O)COC(=O)c2ccc(-n3cnnn3)cc2)cc1`: the binding response (% of control) is 99%. Regarding `COc1ccc(C2=NN(C(=O)c3ccccc3C(=O)O)C(c3ccccc3O)C2)cc1` (stereo unspecified), the binding response (% of control) was 100%. The result for `O=C(CN1CCN(c2ccccn2)CC1)NC1CCCCC1` reads 104%; that for `O=C(NC1CCN(Cc2ccccc2)CC1)c1ccc(Oc2cc(Cl)cc(Cl)c2)o1`, 142% (active); that for `COCCCNC(=S)N1CCN(c2nc(-c3cccc(OC)c3)cs2)CC1`, 95%. The result for `O=C(NCCO)C(=O)NCC(c1ccc2c(c1)OCO2)N1CCN(c2ccc(F)cc2)CC1` (stereo unspecified) reads 99%; that for `CC(C)c1ccc(C(=O)NCCCc2ccccc2)cc1`, 2% [inhibitor] (active); that for `CC(=O)N(CCCN(C)C)c1nc2ccc(C)cc2s1`, 104%. Consider `COc1cccc(/C=N/Nc2ncc(C(F)(F)F)cc2Cl)c1O`, for which the binding response (% of control) is 96%. As to `COc1ccc(C2CC(=O)Nc3cc(C)c(C)cc32)c(OC)c1OC` (stereo unspecified), the binding response (% of control) is -2% [inhibitor] (active). As to `CCN1CCN(CCNC(=O)c2ccc3c(c2)NC(=O)/C(=C\c2ccc(OC)c(OC)c2)S3)CC1`, the binding response (% of control) is 131%. As for `COc1ccc(C(=O)Nc2ccnn2C2CCN(Cc3ccncc3)CC2)cc1`, the figure is 101%. `O=C(CN1CCN(c2ccccn2)CC1)Nc1ccc(Br)cc1`: the binding response (% of control) is 109%. The result for `O=C1N[C@H](Cc2ccccc2)C(=O)N[C@H]1Cc1cn(S(=O)(=O)c2ccccc2)c2ccccc12` reads 102%; that for `COc1ccc(NC(=O)Cn2nnc(C(=O)NCCc3ccc(OC)c(OC)c3)c2N)cc1`, 2% [inhibitor] (active). On to `Cc1ccc(C)c(OCc2cc(C(=O)N3CCN(c4cnccn4)CC3)no2)c1`, for which the binding response (% of control) was 93%. Regarding `O=C1CCN(Cc2ccccc2)CCN1[C@H](CSc1ccccc1)c1ccccc1`, the binding response (% of control) was 90%.

In the case of `CN1C(=O)/C(=C\c2ccc(-c3ccccc3)o2)SC1=S`, the binding response (% of control) was 14% [inhibitor] (active). As for `COc1cc(NC(=O)CCS(=O)(=O)c2ccc3c(c2)oc(=O)n3C)cc(OC)c1`, the figure is 100%. As for `CCn1c(SCc2ccccc2)nc2cc(OC)c(OC)cc2c1=O`, the figure is 105%.

As for `CCOC(=O)c1c(-c2cccc(C)c2)csc1NC(=O)c1c(-c2ccccc2)noc1C`, the binding response (% of control) is 84%.

As to `CCn1c(=N)n(CC(=O)c2cccc(OC)c2)c2ccccc21`, the binding response (% of control) is 96%.

As to `S=C(NCc1ccc(Cl)cc1)NC12CC3CC(CC(C3)C1)C2`, the binding response (% of control) was 160% (active). As for `Cc1[nH]c(=O)c(C(=O)/C=C/c2ccccc2)c2c1CCCC2`, the figure is 101%. Turning to `C[C@H]1CCC(=O)N([C@H](CSc2ccccc2)Cc2ccccc2)CC1`, the binding response (% of control) was 161% (active). For the molecule `Cc1cc(-c2csc(N)n2)c(C)n1-c1ccccc1`, the binding response (% of control) was -9% (active).

For the molecule `CCN1C(=S)N[C@@H](CCc2ccccc2)[C@H](C(=O)OC)[C@H]1C`, the binding response (% of control) is 98%. For `COc1ccc(SCCN2CCN(CC(C)C)CCC2=O)cc1`, the binding response (% of control) is 131%. For `CCn1c(SCC(=O)Nc2ccc3c(c2)OCCO3)nnc1-c1ccncc1`, the binding response (% of control) is 106%. The result for `Cc1cccc(OCC(=O)NCC(=O)N/N=C/c2ccc(N(C)C)cc2)c1` reads 106%; that for `COc1cccc(N(CC(=O)NC2CCCCCC2)S(=O)(=O)c2ccccc2)c1`, 111%. The result for `CCCc1cc(=S)n2c([nH]c3ccccc32)c1C#N` reads -3% [inhibitor] (active).

As for `CN1CCN(c2ccc(S(=O)(=O)N3CCCCC3)cc2NC(=O)Cc2ccccc2F)CC1`, the binding response (% of control) was 106%. As for `O=C(Nc1ccc(Cl)c(Cl)c1)c1ccccc1NC(=O)C1CC=CCC1C(=O)O` (stereo unspecified), the binding response (% of control) was 104%. As for `COC(=O)C(C)NC(=O)COc1ccc2ccccc2c1` (stereo unspecified), the figure is 95%; as for `C#CCOCCOCCOCCNc1nc(N2CCN(C(=O)[C@H](CCCCN)n3cc([C@@H](N)C(C)CC)nn3)CC2)nc(N2CCN(C(=O)[C@H](Cc3ccc(O)cc3)n3cc([C@@H](N)C(C)CC)nn3)CC2)n1` (stereo partly specified), 211% (active). For `CC(C)(C)NC(=O)NC(=O)COC(=O)C1c2ccccc2Oc2ccccc21`, the binding response (% of control) was 100%. The result for `CS(=O)(=O)Nc1cccc(C2=NN(S(=O)(=O)c3ccccc3)C(c3cccs3)C2)c1` (stereo unspecified) reads 94%. As for `CC/S(CC1CC1(Cl)Cl)=N\S(=O)(=O)c1ccc(C)cc1` (stereo unspecified), the figure is 96%; as for `CCOC(=O)c1cccc(NC(=O)c2ccc(F)cc2F)c1`, 105%.

The values are drawn from PubChem BioAssay AID1531 (NMMLSC, 2009).
